{"source": "PubChem BioAssay AID2284188", "about": "(EPA ToxCast)", "note": "Active and inactive are the calls of the source. The calls were made as follows: active = hit-call score of the fitted dose curve at least 0.9, where 1 is the maximum; inactive = score below 0.9."}
{"molecular_target": "Voltage-dependent L-type calcium channel subunit alpha-1C (Rattus norvegicus) (UniProt P22002)", "sequence (P22002 whole entry, looked up)": "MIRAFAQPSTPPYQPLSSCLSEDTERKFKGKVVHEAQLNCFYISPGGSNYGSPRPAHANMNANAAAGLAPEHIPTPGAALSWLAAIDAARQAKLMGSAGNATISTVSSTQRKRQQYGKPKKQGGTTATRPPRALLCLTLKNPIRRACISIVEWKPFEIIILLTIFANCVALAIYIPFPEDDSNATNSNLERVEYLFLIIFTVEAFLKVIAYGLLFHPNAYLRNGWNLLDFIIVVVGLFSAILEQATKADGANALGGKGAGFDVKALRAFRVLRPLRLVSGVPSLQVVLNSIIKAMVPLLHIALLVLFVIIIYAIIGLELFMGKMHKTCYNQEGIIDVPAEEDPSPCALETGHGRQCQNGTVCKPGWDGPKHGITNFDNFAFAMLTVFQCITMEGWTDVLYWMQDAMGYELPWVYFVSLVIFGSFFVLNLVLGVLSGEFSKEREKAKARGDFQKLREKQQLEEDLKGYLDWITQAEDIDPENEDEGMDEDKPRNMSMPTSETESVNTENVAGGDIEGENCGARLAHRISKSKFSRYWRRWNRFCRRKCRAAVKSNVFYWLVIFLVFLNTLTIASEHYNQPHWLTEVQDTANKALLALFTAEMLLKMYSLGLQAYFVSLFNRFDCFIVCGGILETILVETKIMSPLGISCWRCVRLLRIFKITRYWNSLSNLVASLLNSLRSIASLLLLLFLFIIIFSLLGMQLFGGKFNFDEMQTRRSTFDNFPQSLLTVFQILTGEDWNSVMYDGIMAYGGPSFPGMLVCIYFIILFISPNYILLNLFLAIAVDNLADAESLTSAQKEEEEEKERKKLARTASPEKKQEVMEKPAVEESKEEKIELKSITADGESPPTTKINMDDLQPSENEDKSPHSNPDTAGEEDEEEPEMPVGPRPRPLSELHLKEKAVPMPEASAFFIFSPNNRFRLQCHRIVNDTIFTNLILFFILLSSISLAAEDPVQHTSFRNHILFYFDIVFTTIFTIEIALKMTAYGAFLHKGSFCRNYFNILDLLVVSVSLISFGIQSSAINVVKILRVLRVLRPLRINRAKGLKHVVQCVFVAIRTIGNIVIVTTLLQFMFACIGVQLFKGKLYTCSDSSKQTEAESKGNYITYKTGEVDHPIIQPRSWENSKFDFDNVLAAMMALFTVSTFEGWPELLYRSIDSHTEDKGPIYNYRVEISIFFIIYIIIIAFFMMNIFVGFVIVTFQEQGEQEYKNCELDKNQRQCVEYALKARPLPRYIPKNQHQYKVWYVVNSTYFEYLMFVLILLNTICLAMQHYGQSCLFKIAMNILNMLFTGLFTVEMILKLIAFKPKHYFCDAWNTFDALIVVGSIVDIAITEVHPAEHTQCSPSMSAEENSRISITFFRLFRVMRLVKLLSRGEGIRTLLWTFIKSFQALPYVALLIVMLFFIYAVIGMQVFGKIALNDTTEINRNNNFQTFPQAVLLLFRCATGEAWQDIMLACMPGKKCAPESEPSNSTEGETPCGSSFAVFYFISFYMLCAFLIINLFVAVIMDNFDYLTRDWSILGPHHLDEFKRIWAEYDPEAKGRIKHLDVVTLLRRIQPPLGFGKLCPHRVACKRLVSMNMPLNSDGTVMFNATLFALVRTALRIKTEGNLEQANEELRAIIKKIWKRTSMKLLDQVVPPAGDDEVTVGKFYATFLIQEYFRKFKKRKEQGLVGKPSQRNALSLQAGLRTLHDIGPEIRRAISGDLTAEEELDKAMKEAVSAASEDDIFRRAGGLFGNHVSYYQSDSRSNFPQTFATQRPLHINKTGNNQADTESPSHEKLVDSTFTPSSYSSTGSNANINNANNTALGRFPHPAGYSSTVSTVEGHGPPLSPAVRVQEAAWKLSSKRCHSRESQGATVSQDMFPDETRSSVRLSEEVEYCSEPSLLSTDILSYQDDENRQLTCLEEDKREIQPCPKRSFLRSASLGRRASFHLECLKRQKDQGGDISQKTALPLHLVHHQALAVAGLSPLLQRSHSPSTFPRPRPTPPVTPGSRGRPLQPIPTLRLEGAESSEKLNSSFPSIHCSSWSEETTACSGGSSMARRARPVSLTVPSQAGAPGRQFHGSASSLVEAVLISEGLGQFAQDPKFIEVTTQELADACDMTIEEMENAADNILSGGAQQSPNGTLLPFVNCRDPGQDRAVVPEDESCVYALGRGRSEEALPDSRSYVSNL", "test": "ERF_FR_IC_rCACNA1C_Diltiazem: Eurofins (ERF) Calcium Ion Channel Binding (Diltiazem Site) LeadHunter Assay for rat Cav1.2 (L-type)", "description": "ERF_FR_IC_rCACNA1C_Diltiazem is a biochemical, single-readout assay that uses extracted gene-proteins in a cell-free assay. Measurements were taken 2 hour after chemical dosing in a 96-well plate. See Cav1.2 (L-type) Rat Calcium Ion Channel Binding (Diltiazem Site) Assay, Cerep.ERF_FR_IC_rCACNA1C_Diltiazem is an assay component calculated from the ERF_FR_IC_rCACNA1C_Diltiazem assay. It is designed to measure radioligand binding using a type of binding reporter as detected by scintillation counting with radiometry technology.Data from the assay component ERF_FR_IC_rCACNA1C_Diltiazem was analyzed at the assay endpoint, ERF_FR_IC_rCACNA1C_Diltiazem, in the positive analysis fitting direction relative to DMSO as the negative control and baseline of activity. Using a type of binding reporter, loss-of-signal activity can be used to understand changes in binding as they relate to gene CACNA1C. To generalize the intended target to other relatable targets, this assay endpoint is annotated to the ion channel intended target family, where the subfamily is voltage gated (Calcium).\nRat cells are incubated for 120 minutes at room temprature with [3H]diltiazem (15 nM) as substrate and Papaverine as control inhibitor. Test Sample Requirements: Minimum for 1) Screen: 60 ul of 10 mM stock -OR- 1 mg (pre-weighed) for 10 uM final testing. […]"}
{"smiles": "O=C(/C=C/c1ccc(O)cc1)CC(=O)/C=C/c1ccc(O)cc1", "AC50": "3.46 µM (active)"}
